# Reference: paper PMC7862700, “An all-to-all approach to the identification of sequence-specific readers for epigenetic DNA modifications on cytosine”
# What was measured:
# Assay in all cases: DAPPL (digital affinity profiling via proximity ligation, sequencing); 10 mM Tris-HCl pH 7.5, 50 mM NaCl, 1 mM DTT, 4% glycerol, room temperature, 30 min; GST-TFs on glutathione beads, 16-mer random dsDNA library, 0.1% formaldehyde crosslink after washing; high values mean tight binding
# FLI1 = target: T1, FLI1 (Homo sapiens, UniProt Q01543 1-452); conditions: protein: recombinant; tags: N-terminal GST; dsDNA, one strand shown
# T1 sequence: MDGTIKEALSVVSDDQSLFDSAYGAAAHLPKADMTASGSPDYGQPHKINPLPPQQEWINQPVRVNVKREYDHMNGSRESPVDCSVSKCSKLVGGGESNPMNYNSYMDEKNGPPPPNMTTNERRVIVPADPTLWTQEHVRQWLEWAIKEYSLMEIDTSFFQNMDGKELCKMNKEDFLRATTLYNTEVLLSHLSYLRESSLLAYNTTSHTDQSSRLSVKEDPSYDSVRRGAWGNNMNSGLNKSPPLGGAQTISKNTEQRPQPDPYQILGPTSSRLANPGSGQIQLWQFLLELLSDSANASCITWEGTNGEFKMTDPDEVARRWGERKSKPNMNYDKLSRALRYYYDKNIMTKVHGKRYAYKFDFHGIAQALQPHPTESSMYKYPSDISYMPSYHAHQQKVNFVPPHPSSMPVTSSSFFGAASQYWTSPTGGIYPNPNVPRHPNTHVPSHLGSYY
# How it was run: (§1)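 Yeast served to express human transcription factors as GST fusions, which were then captured on glutathione beads and labelled with DNA barcodes. Pooled with a tag-only sample, they were incubated with 200 nmole of a 16-mer random double-stranded DNA library for 30 min at room temperature in Tris/NaCl/DTT/glycerol buffer, washed, crosslinked with 0.1% formaldehyde, ligated by proximity, amplified by PCR and sequenced. Dividing each hexamer's read frequency for a factor by its frequency for the tag-only sample gives the binding signal.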
# ELK1 = target: T2, ELK1 (Homo sapiens, UniProt P19419 1-428); conditions: protein: recombinant; tags: N-terminal GST; dsDNA, one strand shown
# T2 sequence: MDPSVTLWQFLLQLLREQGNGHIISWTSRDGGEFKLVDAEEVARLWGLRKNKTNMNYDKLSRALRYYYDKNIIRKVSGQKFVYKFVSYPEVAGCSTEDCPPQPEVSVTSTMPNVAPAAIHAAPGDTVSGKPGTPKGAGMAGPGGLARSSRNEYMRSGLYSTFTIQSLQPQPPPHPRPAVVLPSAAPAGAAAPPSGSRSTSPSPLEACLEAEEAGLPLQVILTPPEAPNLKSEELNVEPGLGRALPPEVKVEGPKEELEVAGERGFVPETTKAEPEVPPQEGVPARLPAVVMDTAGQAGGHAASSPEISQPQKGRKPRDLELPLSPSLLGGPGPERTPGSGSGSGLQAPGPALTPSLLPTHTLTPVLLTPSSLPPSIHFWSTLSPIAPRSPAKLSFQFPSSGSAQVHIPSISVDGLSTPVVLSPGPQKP
# How it was run: as §1
# GABPA = target: T3, GABPA (Homo sapiens, UniProt Q06546 1-454); conditions: protein: recombinant; tags: N-terminal GST; dsDNA, one strand shown
# T3 sequence: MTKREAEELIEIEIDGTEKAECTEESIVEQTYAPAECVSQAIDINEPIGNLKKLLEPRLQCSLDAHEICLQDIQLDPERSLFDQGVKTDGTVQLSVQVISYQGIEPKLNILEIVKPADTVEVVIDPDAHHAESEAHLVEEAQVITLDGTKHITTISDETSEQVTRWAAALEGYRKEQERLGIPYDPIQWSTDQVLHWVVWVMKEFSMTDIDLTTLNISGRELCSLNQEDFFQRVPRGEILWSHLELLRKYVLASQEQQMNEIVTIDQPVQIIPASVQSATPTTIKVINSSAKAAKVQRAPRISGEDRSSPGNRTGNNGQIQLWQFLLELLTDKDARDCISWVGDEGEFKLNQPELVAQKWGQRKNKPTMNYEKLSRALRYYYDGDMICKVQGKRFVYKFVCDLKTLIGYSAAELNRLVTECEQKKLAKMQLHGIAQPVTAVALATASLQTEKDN
# How it was run: as §1
# ERG = target: T4, ERG (Homo sapiens, UniProt P11308 1-479); conditions: protein: recombinant; tags: N-terminal GST; dsDNA, one strand shown
# T4 sequence: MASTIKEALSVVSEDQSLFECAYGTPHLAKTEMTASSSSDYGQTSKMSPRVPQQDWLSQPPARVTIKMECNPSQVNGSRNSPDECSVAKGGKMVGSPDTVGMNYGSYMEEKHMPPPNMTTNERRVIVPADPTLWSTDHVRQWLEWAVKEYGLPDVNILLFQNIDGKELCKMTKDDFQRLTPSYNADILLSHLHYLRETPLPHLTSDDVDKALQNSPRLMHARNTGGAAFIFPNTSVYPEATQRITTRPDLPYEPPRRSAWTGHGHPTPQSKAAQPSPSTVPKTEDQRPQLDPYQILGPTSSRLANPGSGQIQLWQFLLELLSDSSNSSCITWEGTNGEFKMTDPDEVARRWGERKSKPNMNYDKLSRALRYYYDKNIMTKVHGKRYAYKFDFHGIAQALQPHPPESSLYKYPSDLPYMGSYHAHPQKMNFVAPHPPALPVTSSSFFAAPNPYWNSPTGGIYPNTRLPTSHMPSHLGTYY
# How it was run: as §1
# ELF1 = ELF1 (Homo sapiens, UniProt P32519 1-619); conditions: protein: recombinant; tags: N-terminal GST; dsDNA, one strand shown
# How it was run: as §1
# EHF = target: T5, EHF (Homo sapiens, UniProt Q9NZC4 1-300); conditions: protein: recombinant; tags: N-terminal GST; dsDNA, one strand shown
# T5 sequence: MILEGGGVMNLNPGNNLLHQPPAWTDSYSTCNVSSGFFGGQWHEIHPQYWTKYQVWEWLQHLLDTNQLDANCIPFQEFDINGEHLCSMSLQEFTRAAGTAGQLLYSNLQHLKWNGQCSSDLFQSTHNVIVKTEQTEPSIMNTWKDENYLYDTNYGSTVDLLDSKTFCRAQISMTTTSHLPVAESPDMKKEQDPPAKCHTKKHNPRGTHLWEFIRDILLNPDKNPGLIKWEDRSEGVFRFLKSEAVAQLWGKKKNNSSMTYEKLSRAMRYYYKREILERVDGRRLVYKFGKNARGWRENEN
# How it was run: as §1
# SPI1 = SPI1 (Homo sapiens, UniProt P17947 1-270); conditions: protein: recombinant; tags: N-terminal GST; dsDNA, one strand shown
# How it was run: as §1
# SPIB = SPIB (Homo sapiens, UniProt Q01892 1-262); conditions: protein: recombinant; tags: N-terminal GST; dsDNA, one strand shown
# How it was run: as §1
# ELK3 = target: T6, ELK3 (Homo sapiens, UniProt P41970 1-407); conditions: protein: recombinant; tags: N-terminal GST; dsDNA, one strand shown
# T6 sequence: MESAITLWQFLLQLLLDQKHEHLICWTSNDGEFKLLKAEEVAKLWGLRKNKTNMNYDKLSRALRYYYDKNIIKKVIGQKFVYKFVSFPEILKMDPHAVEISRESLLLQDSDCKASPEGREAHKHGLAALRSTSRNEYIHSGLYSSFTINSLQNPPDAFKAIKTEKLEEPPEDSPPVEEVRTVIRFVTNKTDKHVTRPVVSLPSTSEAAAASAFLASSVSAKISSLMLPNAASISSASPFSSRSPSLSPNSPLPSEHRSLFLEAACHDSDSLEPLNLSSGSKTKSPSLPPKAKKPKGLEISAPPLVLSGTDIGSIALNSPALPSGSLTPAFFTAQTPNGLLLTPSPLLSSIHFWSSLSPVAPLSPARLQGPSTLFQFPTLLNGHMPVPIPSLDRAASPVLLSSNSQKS
# How it was run: as §1
# FEV = target: T7, FEV (Homo sapiens, UniProt Q99581 1-238); conditions: protein: recombinant; tags: N-terminal GST; dsDNA, one strand shown
# T7 sequence: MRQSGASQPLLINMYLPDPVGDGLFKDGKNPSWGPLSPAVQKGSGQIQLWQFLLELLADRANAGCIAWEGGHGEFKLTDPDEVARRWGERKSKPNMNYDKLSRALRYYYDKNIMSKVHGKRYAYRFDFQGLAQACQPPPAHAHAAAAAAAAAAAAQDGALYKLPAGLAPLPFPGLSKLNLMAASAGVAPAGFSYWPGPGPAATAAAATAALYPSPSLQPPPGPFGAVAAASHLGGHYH
# How it was run: as §1
# ETV5 = ETV5 (Homo sapiens, UniProt P41161 1-510); conditions: protein: recombinant; tags: N-terminal GST; dsDNA, one strand shown
# How it was run: as §1
# HSF1 = HSF1 (Homo sapiens, UniProt Q00613 1-529); conditions: protein: recombinant; tags: N-terminal GST; chain copies: 3; dsDNA, one strand shown
# How it was run: as §1
# SPIC = target: T8, SPIC (Homo sapiens, UniProt Q8N5J4 1-248); conditions: protein: recombinant; tags: N-terminal GST; dsDNA, one strand shown
# T8 sequence: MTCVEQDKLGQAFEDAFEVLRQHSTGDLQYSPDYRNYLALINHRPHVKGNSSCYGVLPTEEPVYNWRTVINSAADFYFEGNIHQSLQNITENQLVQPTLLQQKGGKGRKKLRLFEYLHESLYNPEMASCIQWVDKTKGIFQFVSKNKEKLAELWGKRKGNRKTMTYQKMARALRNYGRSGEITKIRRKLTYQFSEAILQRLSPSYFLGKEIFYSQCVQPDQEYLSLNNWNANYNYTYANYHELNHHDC
# How it was run: as §1
# ELF4 = ELF4 (Homo sapiens, UniProt Q99607 1-663); conditions: protein: recombinant; tags: N-terminal GST; dsDNA, one strand shown
# How it was run: as §1
# ELK4 = target: T9, ELK4 (Homo sapiens, UniProt P28324-2 1-405); conditions: protein: recombinant; tags: N-terminal GST; dsDNA, one strand shown
# T9 sequence: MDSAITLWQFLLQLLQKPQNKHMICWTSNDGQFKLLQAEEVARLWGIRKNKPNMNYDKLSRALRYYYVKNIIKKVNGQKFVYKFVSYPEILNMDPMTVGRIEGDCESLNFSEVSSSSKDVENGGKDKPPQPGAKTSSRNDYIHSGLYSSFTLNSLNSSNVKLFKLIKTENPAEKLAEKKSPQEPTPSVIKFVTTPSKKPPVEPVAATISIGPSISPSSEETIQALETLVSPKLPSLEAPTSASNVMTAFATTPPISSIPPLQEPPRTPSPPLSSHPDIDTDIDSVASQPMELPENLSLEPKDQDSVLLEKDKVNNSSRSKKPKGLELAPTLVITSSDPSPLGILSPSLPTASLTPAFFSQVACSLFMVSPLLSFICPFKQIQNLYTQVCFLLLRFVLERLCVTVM
# How it was run: as §1
# ETV2 = target: T10, ETV2 (Homo sapiens, UniProt O00321 1-342); conditions: protein: recombinant; tags: N-terminal GST; dsDNA, one strand shown
# T10 sequence: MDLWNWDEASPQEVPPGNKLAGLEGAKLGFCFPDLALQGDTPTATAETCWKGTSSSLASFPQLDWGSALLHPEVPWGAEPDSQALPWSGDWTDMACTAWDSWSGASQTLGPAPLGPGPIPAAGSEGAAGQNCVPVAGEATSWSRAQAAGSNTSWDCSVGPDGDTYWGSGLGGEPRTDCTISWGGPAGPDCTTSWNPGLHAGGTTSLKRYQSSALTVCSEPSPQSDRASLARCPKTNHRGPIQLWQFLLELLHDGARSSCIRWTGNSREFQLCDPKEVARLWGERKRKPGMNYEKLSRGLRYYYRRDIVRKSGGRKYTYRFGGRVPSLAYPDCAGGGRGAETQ
# How it was run: as §1
# ELF3 = target: T11, ELF3 (Homo sapiens, UniProt P78545 1-371); conditions: protein: recombinant; tags: N-terminal GST; dsDNA, one strand shown
# T11 sequence: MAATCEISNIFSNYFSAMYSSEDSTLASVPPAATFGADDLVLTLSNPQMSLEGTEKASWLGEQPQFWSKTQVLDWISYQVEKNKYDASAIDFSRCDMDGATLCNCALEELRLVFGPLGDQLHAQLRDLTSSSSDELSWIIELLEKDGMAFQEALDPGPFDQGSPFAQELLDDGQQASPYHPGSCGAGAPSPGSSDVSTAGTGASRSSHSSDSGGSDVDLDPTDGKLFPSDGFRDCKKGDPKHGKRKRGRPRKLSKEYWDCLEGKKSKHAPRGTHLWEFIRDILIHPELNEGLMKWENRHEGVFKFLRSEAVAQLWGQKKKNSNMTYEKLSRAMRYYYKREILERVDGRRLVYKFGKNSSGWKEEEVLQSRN
# How it was run: as §1
# CRX = CRX (Homo sapiens, UniProt O43186 1-299); conditions: protein: recombinant; tags: N-terminal GST; dsDNA, one strand shown
# How it was run: as §1
# ETV1 = ETV1 (Homo sapiens, UniProt P50549 1-477); conditions: protein: recombinant; tags: N-terminal GST; dsDNA, one strand shown
# How it was run: as §1
# SPIB, sequence (Q01892 whole entry): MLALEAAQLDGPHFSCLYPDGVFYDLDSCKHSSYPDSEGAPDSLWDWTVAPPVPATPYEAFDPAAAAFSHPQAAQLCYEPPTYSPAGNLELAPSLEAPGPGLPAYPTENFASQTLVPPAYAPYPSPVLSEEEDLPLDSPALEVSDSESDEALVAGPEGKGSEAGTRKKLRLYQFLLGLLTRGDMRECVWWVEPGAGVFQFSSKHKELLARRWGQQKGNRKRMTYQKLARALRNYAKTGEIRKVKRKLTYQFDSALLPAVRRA
# HSF1, sequence (Q00613 whole entry): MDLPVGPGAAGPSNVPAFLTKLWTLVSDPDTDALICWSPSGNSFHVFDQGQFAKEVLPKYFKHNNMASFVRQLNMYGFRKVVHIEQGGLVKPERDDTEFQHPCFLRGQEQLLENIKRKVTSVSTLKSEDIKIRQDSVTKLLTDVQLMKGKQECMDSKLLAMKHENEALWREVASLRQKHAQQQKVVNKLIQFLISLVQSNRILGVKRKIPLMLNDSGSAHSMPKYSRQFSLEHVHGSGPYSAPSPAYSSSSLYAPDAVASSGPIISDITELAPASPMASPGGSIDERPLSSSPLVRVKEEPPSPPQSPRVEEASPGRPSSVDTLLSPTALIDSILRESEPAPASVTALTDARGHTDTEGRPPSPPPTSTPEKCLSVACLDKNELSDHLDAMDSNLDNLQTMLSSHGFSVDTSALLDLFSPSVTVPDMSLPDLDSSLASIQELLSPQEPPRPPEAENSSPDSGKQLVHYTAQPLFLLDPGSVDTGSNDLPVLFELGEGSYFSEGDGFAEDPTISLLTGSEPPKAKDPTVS
# CRX, sequence (O43186 whole entry): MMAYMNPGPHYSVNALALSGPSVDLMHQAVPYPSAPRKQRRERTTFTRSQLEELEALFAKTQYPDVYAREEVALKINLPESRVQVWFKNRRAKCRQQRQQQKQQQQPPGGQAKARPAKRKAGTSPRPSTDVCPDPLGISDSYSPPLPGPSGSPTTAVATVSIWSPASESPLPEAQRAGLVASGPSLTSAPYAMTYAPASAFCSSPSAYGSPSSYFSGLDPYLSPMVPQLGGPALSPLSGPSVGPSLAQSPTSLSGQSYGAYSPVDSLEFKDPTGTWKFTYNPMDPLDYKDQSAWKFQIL
# ELF4, sequence (Q99607 whole entry): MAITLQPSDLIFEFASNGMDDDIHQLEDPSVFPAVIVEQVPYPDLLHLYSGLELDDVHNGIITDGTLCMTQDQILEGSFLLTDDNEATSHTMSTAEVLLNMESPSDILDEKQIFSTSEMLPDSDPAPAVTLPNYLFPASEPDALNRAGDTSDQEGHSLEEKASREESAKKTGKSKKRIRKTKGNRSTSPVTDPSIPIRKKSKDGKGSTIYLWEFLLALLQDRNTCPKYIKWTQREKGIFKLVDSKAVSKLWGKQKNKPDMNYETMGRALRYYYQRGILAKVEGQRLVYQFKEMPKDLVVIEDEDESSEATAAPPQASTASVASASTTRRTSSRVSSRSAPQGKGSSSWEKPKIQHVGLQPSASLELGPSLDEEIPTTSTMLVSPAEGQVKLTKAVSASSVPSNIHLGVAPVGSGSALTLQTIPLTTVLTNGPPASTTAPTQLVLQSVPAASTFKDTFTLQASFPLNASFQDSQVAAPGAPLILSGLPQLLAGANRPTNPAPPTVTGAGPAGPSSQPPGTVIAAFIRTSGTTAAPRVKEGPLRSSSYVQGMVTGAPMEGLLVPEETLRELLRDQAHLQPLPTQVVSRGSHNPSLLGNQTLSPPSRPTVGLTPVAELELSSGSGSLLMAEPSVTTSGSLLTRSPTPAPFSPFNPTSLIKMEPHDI
# ETV5, sequence (P41161 whole entry): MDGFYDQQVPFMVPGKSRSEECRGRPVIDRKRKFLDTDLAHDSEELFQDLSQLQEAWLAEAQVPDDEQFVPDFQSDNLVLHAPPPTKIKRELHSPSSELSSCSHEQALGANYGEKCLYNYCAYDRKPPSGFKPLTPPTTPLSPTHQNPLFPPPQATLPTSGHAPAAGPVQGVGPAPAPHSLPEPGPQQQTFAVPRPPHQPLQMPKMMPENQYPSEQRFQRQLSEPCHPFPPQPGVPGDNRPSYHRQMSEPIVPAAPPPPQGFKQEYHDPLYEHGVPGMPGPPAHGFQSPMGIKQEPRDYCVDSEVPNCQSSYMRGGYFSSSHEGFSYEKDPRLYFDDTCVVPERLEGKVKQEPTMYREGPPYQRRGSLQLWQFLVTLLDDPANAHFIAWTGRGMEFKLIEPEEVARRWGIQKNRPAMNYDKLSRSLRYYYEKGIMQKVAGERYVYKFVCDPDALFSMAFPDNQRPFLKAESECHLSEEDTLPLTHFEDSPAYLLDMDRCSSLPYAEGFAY
# ELF1, sequence (P32519 whole entry): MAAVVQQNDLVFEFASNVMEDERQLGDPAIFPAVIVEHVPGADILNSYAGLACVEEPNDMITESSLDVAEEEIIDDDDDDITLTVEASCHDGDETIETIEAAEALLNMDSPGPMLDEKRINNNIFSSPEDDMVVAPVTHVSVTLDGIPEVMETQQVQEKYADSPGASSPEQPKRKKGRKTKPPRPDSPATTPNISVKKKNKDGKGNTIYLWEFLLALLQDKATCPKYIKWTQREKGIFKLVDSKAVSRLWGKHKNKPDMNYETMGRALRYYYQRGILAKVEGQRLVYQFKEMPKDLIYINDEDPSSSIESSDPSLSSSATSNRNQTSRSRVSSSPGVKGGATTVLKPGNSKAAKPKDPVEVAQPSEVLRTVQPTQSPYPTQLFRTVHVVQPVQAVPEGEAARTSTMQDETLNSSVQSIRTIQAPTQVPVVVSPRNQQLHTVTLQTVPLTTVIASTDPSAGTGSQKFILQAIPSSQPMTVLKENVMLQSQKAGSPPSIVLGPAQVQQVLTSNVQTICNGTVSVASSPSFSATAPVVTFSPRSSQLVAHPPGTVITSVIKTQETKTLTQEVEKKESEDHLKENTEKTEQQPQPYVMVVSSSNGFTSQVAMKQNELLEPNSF
# ETV1, sequence (P50549 whole entry): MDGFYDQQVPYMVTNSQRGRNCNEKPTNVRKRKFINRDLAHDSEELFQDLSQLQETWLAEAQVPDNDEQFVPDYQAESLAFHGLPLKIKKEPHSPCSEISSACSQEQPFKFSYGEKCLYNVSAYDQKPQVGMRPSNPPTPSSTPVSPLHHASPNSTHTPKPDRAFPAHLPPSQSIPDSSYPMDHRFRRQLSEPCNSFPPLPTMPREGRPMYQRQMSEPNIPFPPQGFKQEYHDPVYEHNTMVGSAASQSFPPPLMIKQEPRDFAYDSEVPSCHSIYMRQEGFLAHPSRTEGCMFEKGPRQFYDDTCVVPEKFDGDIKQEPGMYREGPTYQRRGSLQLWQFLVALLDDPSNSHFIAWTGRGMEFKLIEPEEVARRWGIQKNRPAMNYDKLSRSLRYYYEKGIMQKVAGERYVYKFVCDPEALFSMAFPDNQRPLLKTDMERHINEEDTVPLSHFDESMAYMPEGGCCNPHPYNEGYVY
sequence,measurement,setting,value
ATGGAT,binding signal,FLI1,"1.06 fold enrichment (6-mer frequency, TF over GST control)"
same,binding signal,ELK1,"1.11 fold enrichment (6-mer frequency, TF over GST control)"
same,binding signal,GABPA,"1.18 fold enrichment (6-mer frequency, TF over GST control)"
same,binding signal,ERG,"1.08 fold enrichment (6-mer frequency, TF over GST control)"
same,binding signal,ELF1,"1.04 fold enrichment (6-mer frequency, TF over GST control)"
same,binding signal,EHF,"1.09 fold enrichment (6-mer frequency, TF over GST control)"
same,binding signal,SPI1,"1.06 fold enrichment (6-mer frequency, TF over GST control)"
same,binding signal,SPIB,"1.14 fold enrichment (6-mer frequency, TF over GST control)"
same,binding signal,ELK3,"1.2 fold enrichment (6-mer frequency, TF over GST control)"
same,binding signal,FEV,"1.04 fold enrichment (6-mer frequency, TF over GST control)"
same,binding signal,ETV5,"1.07 fold enrichment (6-mer frequency, TF over GST control)"
same,binding signal,HSF1,"1.26 fold enrichment (6-mer frequency, TF over GST control)"
same,binding signal,SPIC,"1.21 fold enrichment (6-mer frequency, TF over GST control)"
same,binding signal,ELF4,"1.11 fold enrichment (6-mer frequency, TF over GST control)"
same,binding signal,ELK4,"1.14 fold enrichment (6-mer frequency, TF over GST control)"
same,binding signal,ETV2,"1.06 fold enrichment (6-mer frequency, TF over GST control)"
same,binding signal,ELF3,"1.09 fold enrichment (6-mer frequency, TF over GST control)"
same,binding signal,CRX,"1.6 fold enrichment (6-mer frequency, TF over GST control)"
same,binding signal,ETV1,"1.06 fold enrichment (6-mer frequency, TF over GST control)"
